Assay results taken from PubChem BioAssay AID2012 (Sanford-Burnham Center for Chemical Genomics, 2009).
Hit rate of the full screen: of about 290,000 compounds, about 2,700 (0.93%) were called active. No rule for the calls is given here. This excerpt belongs to a sample that is enriched for actives.

Molecular target: Eukaryotic translation initiation factor 4H (Homo sapiens) (UniProt Q15056)
Experiment: human eIF4H binding inhibitors, primary screen, translation initiation inhibitor project, biochemical, uHTS, fluorescence polarization (AID 2012);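 also: calls also rest on retests at 20 µM and on dose response follow-up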
Settings: eIF4H fluorescence polarization binding assay, stronger effect = higher value

COc1ccc(N2CCN(C(=S)Nc3ccc(S(N)(=O)=O)cc3)CC2)cc1
inhibition (at 35 µM): -13.4% (inactive)

Cc1cc(C(=O)CSc2nc(N)cc(=O)[nH]2)c(C)n1Cc1ccco1
inhibition (at 35 µM): 43.2% (inactive)

CN1CN(C)c2ccc([N+](=O)[O-])c3cccc1c23
inhibition (at 35 µM): 2.5% (inactive)

CCC(=O)Nc1ccc(C(=O)NNC(=O)c2ccc(Cl)cc2)cc1
inhibition (at 35 µM): 8% (inactive)

CCCc1cc(=O)n2[nH]c(C)c(-c3ccc(Cl)cc3)c2n1
inhibition (at 35 µM): 11.3% (inactive)

FC(F)(F)C1CCCN(c2nsc3ccccc23)C1 (stereo unspecified)
inhibition (at 35 µM): -3.8% (inactive)

Cc1cccc(NC(=O)Nc2nnc(-c3ccccc3)o2)c1
inhibition (at 35 µM): -0.2% (inactive)

COc1ccc(/C=N/NC(=O)c2cccc(C(F)(F)F)c2)cc1
inhibition (at 35 µM): -2.2% (inactive)

Cc1ccc(NC(=O)C2CCN(S(=O)(=O)c3ccc4c(c3)NC(=O)CO4)CC2)cc1C
inhibition (at 35 µM): -7.3% (inactive)

Cc1nnc(N(Cc2ccco2)C(=O)c2ccno2)s1
inhibition (at 35 µM): 55.4% (active)

CCOC(=O)N1CC=C2C(C#N)=C(N)C(C#N)(C#N)[C@H](c3cccs3)[C@H]2C1
inhibition (at 35 µM): 63.3% (active)

CCOC(=O)CSc1nc(N2CCOCC2)c2c(c1C#N)CC(C(C)C)OC2 (stereo unspecified)
inhibition (at 35 µM): -6.3% (inactive)

Cc1cc(=O)n2[nH]c(-c3sccc3-n3c(C)ccc3C)cc2n1
inhibition (at 35 µM): 93.9% (active)
inhibition (confirmation average, at 20 µM): 97.8%

CCc1cccc(C)c1NC(=O)CSc1nnc(-c2ccco2)n1N
inhibition (at 35 µM): 6.1% (inactive)

O=C(COC(=O)CCC(=O)c1cccs1)NCc1ccco1
inhibition (at 35 µM): 87% (active)
inhibition (confirmation average, at 20 µM): 63.4%

Cc1c(C(C)(C)O)[nH]c2ccc(C#N)cc12
inhibition (at 35 µM): 2.9% (inactive)

CC(C)(C)C1C/C(=C/c2ccco2)C(=O)/C(=C/c2ccco2)C1 (stereo unspecified)
inhibition (at 35 µM): 71.6% (active)
inhibition (confirmation average, at 20 µM): 82.6%

CSc1ncc(C(=O)NCCCc2ccccc2)c(C)n1
inhibition (at 35 µM): -7.3% (inactive)

COc1ccccc1CNC(=O)[C@@H]1CCCN1C(=O)[C@@H]1Cc2ccccc2CN1C(=O)OC(C)(C)C
inhibition (at 35 µM): -6.3% (inactive)

COc1ccc(CCNC(=O)CN(C)S(=O)(=O)c2ccc3nc(C)sc3c2)cc1OC
inhibition (at 35 µM): -3% (inactive)

CCOc1ccc(N(C)Cc2cc(=O)oc3ccc(OC)cc23)cc1
inhibition (at 35 µM): 4.8% (inactive)

O=C(CCc1nnc2ccc(NCc3ccco3)nn12)Nc1cc(F)ccc1F
inhibition (at 35 µM): 75.2% (active)
inhibition (confirmation average, at 20 µM): 75.7%

O=C(Nc1nnc(SCc2ccccc2)s1)c1ccco1
inhibition (at 35 µM): 6% (inactive)

Cn1c(CCNS(=O)(=O)c2ccc(F)cc2)nnc1SCc1cccnc1
inhibition (at 35 µM): -0.9% (inactive)

CN1CCN(C(=O)C(=O)c2cn(CC(=O)N3CCCC3)c3ccccc23)CC1
inhibition (at 35 µM): -7.2% (inactive)

COc1ccc(/C=C2\SC(=S)N(CCCC(=O)NC3CCCC3)C2=O)cc1OC
inhibition (at 35 µM): 48.7% (inactive)

CCSc1nnc(NC(=O)c2ccc(C)cc2)s1
inhibition (at 35 µM): -9.1% (inactive)

Cc1ccc(OCCCCc2c(C)n[nH]c2C)cc1
inhibition (at 35 µM): -10.3% (inactive)

Cc1ccc2[nH]c3c(c2c1)CN(C(=O)CN1CCN(c2ccccc2)CC1)CC3
inhibition (at 35 µM): 76.8% (active)

CC(=O)Nc1ccc(/C=N/Nc2ccc(C(=O)c3c(C)cc4ccccn34)cc2[N+](=O)[O-])cc1
inhibition (at 35 µM): 8.5% (inactive)

O=C(COc1ccc(Cl)cc1)Nc1ccccc1CO
inhibition (at 35 µM): -15.9% (inactive)

CCC(CC)C(=O)N1CCN(c2cccc(C)c2C)CC1
inhibition (at 35 µM): -9.8% (inactive)

CSc1nc(-c2ccco2)nn1C(=O)CCc1ccccc1
inhibition (at 35 µM): -7.7% (inactive)

CC(Cc1cccs1)N(Cc1ccc(Cl)cc1)C(=O)c1ccncc1 (stereo unspecified)
inhibition (at 35 µM): -2% (inactive)

COc1ccc(-c2nn(-c3ccccc3)cc2/C=C2/SC(=S)N(CCCC(=O)O)C2=O)c(C)c1
inhibition (at 35 µM): 15.2% (inactive)

Nc1nc(-c2ccccc2)cc(-c2ccccc2)n1
inhibition (at 35 µM): 0.4% (inactive)

CC(=O)Nc1ccc(N2C(=O)C3C4C=CC(CC4)C3C2=O)cc1 (stereo unspecified)
inhibition (at 35 µM): -5.9% (inactive)

CN(C)S(=O)(=O)N1CCC(Oc2cccc(C(=O)NCCCC3CCCC3)c2)CC1
inhibition (at 35 µM): -18.3% (inactive)

O=c1[nH]c(=S)[nH]c2[nH]c(=S)[nH]c12
inhibition (at 35 µM): 88.2% (active)

O=C(Nc1ccc(F)cc1)c1ccc(S(=O)(=O)NCc2cccnc2)cc1
inhibition (at 35 µM): 10.1% (inactive)

O=C(NCCCc1ccccc1)C(=O)NCC1OCCN1S(=O)(=O)c1ccccc1 (stereo unspecified)
inhibition (at 35 µM): -4.1% (inactive)

Cc1cccnc1NC(=O)Cn1c(=O)oc2ccccc21
inhibition (at 35 µM): 4.8% (inactive)

Cc1ccc(N2NC(=O)/C(=C/C=C/c3ccco3)C2=O)cc1C
inhibition (at 35 µM): 45.7% (inactive)

Cc1ccc(Nc2nc(C)cc(C)c2C(N)=O)cc1
inhibition (at 35 µM): 5.6% (inactive)

CSCCC(NC(=O)c1ccco1)C(=O)OCC(=O)Nc1ncc(Cl)c(C)c1Cl (stereo unspecified)
inhibition (at 35 µM): 4.5% (inactive)

O=C(NNS(=O)(=O)c1ccc(F)cc1)c1ccc([N+](=O)[O-])cc1Cl
inhibition (at 35 µM): -5.4% (inactive)

Oc1c(Cl)cc(Cl)c(Cl)c1Cc1c(O)c(Cl)cc(Cl)c1Cl
inhibition (at 35 µM): 51% (active)
inhibition (confirmation average, at 20 µM): 96.3%

Cn1cc(/C=C/c2nc3ccccc3c(=O)n2-c2cccc([N+](=O)[O-])c2)c2ccccc21
inhibition (at 35 µM): -2.7% (inactive)

CSCCC(NS(=O)(=O)c1ccccc1F)C(=O)N1CC=C(c2ccccc2)CC1 (stereo unspecified)
inhibition (at 35 µM): 0% (inactive)

COC(=O)COc1ccc2c(=O)c(Oc3ccccc3Br)coc2c1
inhibition (at 35 µM): 5.6% (inactive)

NC(=O)c1c(NC(=O)c2ccccc2)sc2c1CCCC2
inhibition (at 35 µM): -0.5% (inactive)

CCOc1ccc(-n2cnnn2)cc1S(=O)(=O)N1CCC(C)CC1C (stereo unspecified)
inhibition (at 35 µM): 3.6% (active)
inhibition (confirmation average, at 20 µM): 90.8%

CC1=C(C(=O)Nc2ccccc2)C(c2ccco2)C(C#N)=C(SCC(N)=O)N1 (stereo unspecified)
inhibition (at 35 µM): 10.9% (inactive)

O=C1CC(NNc2ccccc2)C(=O)N1c1cccc(Cl)c1 (stereo unspecified)
inhibition (at 35 µM): -1.9% (inactive)

COc1ccc(NC2=CC(=S)NC(C)(C)C2)cc1
inhibition (at 35 µM): 67.8% (active)
inhibition (confirmation average, at 20 µM): 62.7%

COCCn1cnc2c1c(=O)n(CC(=O)NN)c(=O)n2Cc1ccccc1
inhibition (at 35 µM): -8.7% (inactive)

CCCN(c1ccc(C)cc1)c1nc(=O)c2cccnc2s1
inhibition (at 35 µM): 91.1% (active)

COc1ccc(NS(=O)(=O)c2ccc(N3CCOCC3)c(NC(=O)c3ccccc3Br)c2)cc1
inhibition (at 35 µM): -4.7% (inactive)

O=C(c1cc(S(=O)(=O)N2CCOCC2)ccc1Cl)N1CCOCC1
inhibition (at 35 µM): -2.4% (inactive)
